# Assay outcomes from PubChem.
# a7 integrin act: qHTS for Activators of Integrin-Mediated Alleviation for Muscular Dystrophy. alpha7betagal myoblasts, beta-gal FDG fluorescence, 48 h. Potency, µM (titrated, usually from 38.3 µM), inactives show top-dose activation, hits mostly activators. 350,000 tested, 0.064% active;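 also: 100% = response of the positive control SU9516; nearly all actives have a fitted effect of over 60% in size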
#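 Alpha7betagal+/- myoblasts (passage 13) were plated 16-24 hr, then exposed to compounds (1:260 dilution of DMSO stock) for 48 hours at 37C. After MPER lysis, β-galactosidase reporter activity was read as FDG fluorescence (ex 480/em 540) after 30 minutes.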
# RORgamma inh: qHTS for inhibitors of ROR gamma transcriptional activity; Nuclear receptor ROR-gamma (Mus musculus), P51450; Drosophila S2 Gal4-RORgamma UAS-luciferase reporter, 20 h; Potency, µM (highest dose often 53.6 µM), for the others: at the top dose activity change, negative = inhibition, actives largely listed as inhibitors; 310,000 tested, 5.4% active; also: % is scaled to controls: 0 for no effect and ±100 for the full control effect; nearly all actives have a fitted effect of over 60% in size
# Target sequence (P51450 whole entry, looked up, the tested form may be a part): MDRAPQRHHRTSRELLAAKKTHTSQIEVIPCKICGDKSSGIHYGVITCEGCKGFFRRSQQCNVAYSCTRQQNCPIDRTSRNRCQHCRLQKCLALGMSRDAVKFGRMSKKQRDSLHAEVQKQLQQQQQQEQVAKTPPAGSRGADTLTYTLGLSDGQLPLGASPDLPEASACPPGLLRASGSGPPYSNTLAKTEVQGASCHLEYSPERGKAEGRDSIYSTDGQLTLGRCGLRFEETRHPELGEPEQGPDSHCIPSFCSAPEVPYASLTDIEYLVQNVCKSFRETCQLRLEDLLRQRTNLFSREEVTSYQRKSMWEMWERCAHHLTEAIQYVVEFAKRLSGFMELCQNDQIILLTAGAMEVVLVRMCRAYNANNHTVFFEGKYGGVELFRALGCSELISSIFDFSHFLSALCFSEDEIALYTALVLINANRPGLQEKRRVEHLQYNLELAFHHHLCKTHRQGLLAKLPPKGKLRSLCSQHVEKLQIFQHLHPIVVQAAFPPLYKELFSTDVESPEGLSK
#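 In this cell-based reporter format, copper sulfate (700 uM final) drives Gal4–ROR gamma fusion expression from a metallothionein promoter in Drosophila Schneider cells; compounds preincubated 1 hr, reporter read after 20 hr at ambient temperature.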
# uPA generation: qHTS for Inhibitors of Cell Surface uPA Generation; cell surface uPA generation assay, qHTS; Potency, µM (highest dose often 38.3 µM), without a hit: at the highest dose activity change, negative = inhibition, usual class: inhibitors; 330,000 tested, 0.31% active; active = well fitted inhibition curve with a large enough effect; inconclusive = small, poorly fitted or top-dose-only effect; inactive = no such curve, though single readings can be large or run the other way; tested in mouse RAW 264.7 cells; also: % is scaled to controls: 0 for no effect and ±100 for the full control effect; nearly all actives have a fitted effect of over 55% in size
# Gal4-VP16 FLuc: VP16 counterscreen qHTS for inhibitors of ROR gamma transcriptional activity. Drosophila S2 Gal4-VP16 UAS-luciferase, luminescence, 20 h. Potency, µM (top dose mostly 53.6 µM), for inactives: at the highest dose activity, negative = inhibition, most hits filed as inhibitors. 310,000 tested, 3.5% active;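 also: Gal4-VP16 expression switched on by copper sulfate through the metallothionein promoter; % is scaled to controls: 0 for no effect and ±100 for the full control effect; nearly all actives have a fitted effect of over 50% in size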
# BCR signal inh: qHTS Assay to Find Inhibitors of Chronic Active B-Cell Receptor Signaling; ABC-DLBCL IkBa-CBG/CBR reporter, luminescence ratio, 4 h; Potency, µM (series often up to 46.1 µM), without a hit: top-dose activity change, negative = inhibition, usual class: inhibitors; 340,000 tested, 0.05% active; active = well fitted inhibition curve with a large enough effect in the signal ratio, with a control signal flat, not every such curve was filed as active; inconclusive = small, poorly fitted or top-dose-only effect, or effect the other way, or a change in a side signal; the % refers to the signal ratio;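 also: plate controls were basal doxycycline-induced cells for no effect and cells given 10 µM MG132 for full effect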
#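 TMD8 ABC-DLBCL cells carrying doxycycline-inducible green luciferase fused to IkappaBalpha plus unfused red luciferase were exposed to compounds (up to 46 uM) for 4 hrs at 37C. Activity came from the overlap-corrected green/red luminescence ratio.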
# Mito fusion act: qHTS Assay for Small Molecule Inhibitors of Mitochondrial Division or Activators of Mitochondrial Fusion; S. cerevisiae fusion-defective mutant growth rescue, CellTiterGlo 48 h; Potency, µM (highest dose often 46.1 µM), without a hit: at the highest dose growth rescue (activation), hits mostly activators; 320,000 tested, 0.23% active; AID 485298, 2010; also: % of control where 0% means no effect; nearly all actives have a fitted effect of over 45% in size
#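 Growth-rescue viability read-out: after 48 h at the non-permissive 37C in glycerol/ethanol YPEG, yeast mitochondrial fusion mutants are measured by CellTiterGlo luminescence; compounds (23 nl pinned per well) restoring growth score as division inhibitors or fusion activators.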
# * hit, by the source's call; ? = inconclusive; · = no result shown; [ ] = dose if it differs, or a comment. The list is not random: actives were taken first. Their share in the collection is about 5.5%. Unless noted, calls follow the shape of the dose curve; as a rule, active = well fitted curve in the direction sought with a large enough effect; inconclusive = small, poorly fitted or top-dose-only effect, or another doubt; inactive = no such curve, though single readings can be large; an effect the other way counts as inactive or inconclusive. Potency is read from the fitted curve at half-maximal effect.
SMILES,a7 integrin act,RORgamma inh,uPA generation,Gal4-VP16 FLuc,BCR signal inh,Mito fusion act
CSC(=NC#N)N1CCN(c2ccccc2)CC1,-14%[7.66 µM],-32%,-6%,?,-1%,-2%
Cn1c(-c2cccs2)nc2ccccc21,0%,13µM*,-6%,5%,6%,-4%
COc1cc(-c2nnc(NC(=O)CCS(=O)(=O)c3ccccc3)o2)cc(OC)c1OC,-50%,·,6%,·,?,0%
Nc1c(C(=O)Nc2ccc(S(=O)(=O)N3CCCC3)cc2)sc2nc3ccc(OC(F)(F)F)cc3cc12,-62%,16µM*,-5%,10µM*,24%,0%
S=C(Nc1ccccc1Cl)Nc1ccc(Cl)cc1Cl,-23%,-35%,-4%,1%,-8%,-3%
COc1ccc(NC(=O)c2cc3cc(OC)ccc3oc2=N)cc1,?,-11%,2%,-17%,-4%,9%
O=C(c1cccs1)N1CCN(c2ccc(F)cc2)CC1,8%,1%,-2%,4%,?,0%
COc1ccc(NC(=S)N2CCN(c3ccc([N+](=O)[O-])cc3)CC2)cc1OC,6%,?,-3%,7.1µM*,2%,3%
Cc1ccc(C(=O)N/C(=C\c2ccc(-c3cc(Cl)ccc3Cl)o2)C(=O)NCc2cccnc2)cc1,32%,?,-4%,-1%,?,-1%
CC(=O)O[C@H]1C2OC(=O)C(C)=C2[C@@H]2OC(=O)[C@]3(CCC4OC41C)OC23 (stereo not given in full),19%,-13%,7.1µM*,7%,-3%,-6%
C/C(=N\NC(=O)C12CCC(C)(C(=O)O1)C2(C)C)c1ccccc1O (stereo not given),2%,0.71µM*,1%,1.3µM*,2%,-4%
O=C(N/N=C/c1cn(-c2ccccc2)nc1-c1ccc2c(c1)OCCO2)c1ccncc1,24%,2.2µM*,0%,5µM*,?,-4%
COc1cccc(-c2cncnc2NC2CCNCC2)c1,·,11%,·,7%,·,·
CSc1nsc(SCC(=O)Nc2ccc(C(N)=O)cc2)n1,2%,3.2µM*,1%,?,-13%,1%
COc1ccc(CC(=O)N2N=C(c3ccncc3)CC2(O)C(F)(F)F)cc1 (stereo not given),-40%,11µM*,?,-3%,?,6%
COc1cc2c(cc1OC)-c1n[nH]c(=S)n1C(C)(C)C2,20%,7.9µM*,-2%,?,?,2%
CC(/C=C/c1cccc([N+](=O)[O-])c1)=N/NC(=O)c1cccnc1,-39%,3.2µM*,-19%,5µM*,1%,-1%
CC(C)CN(CC(C)C)C(=O)CN1C(=O)NC2(CCCc3ccccc32)C1=O (stereo not given),-14%,-1%,2%,-2%,8%,18%
C=CCNc1nc(Nc2ccc([N+](=O)[O-])cc2)nc(N2CCCC2)n1,11%,0.89µM*,-4%,-4%,-17%,13%
CCOC(=O)NC(=S)Nc1cccc(C)n1,2%,·,·,·,·,·
COc1cccc(-c2nc(-c3ccccn3)no2)c1,24%,?,-12%,4.5µM*,?,-10%
O=C(OC1CCOC1=O)c1ccccc1C(=O)c1ccc(Cl)c([N+](=O)[O-])c1 (stereo not given),-15%,·,-11%,·,?,-1%
Cc1onc(-c2c(Cl)cccc2Cl)c1-c1nc2cc(Cl)ccc2c(=O)o1,40%,?,-9%,-6%,?,6%
O=C(NNC1=NCCC1)c1ccc(Br)cc1,17%,5.6µM*,-3%,6.3µM*,-15%,-1%
Cc1cc2ncn(CS(C)(=O)=O)c2cc1C,-21%,-1%,2%,-3%,12%,-1%
SMILES,a7 integrin act,RORgamma inh,uPA generation,Gal4-VP16 FLuc,BCR signal inh,Mito fusion act
Cc1cc(C)n(-c2nnc3c4ccccc4n(C)c3n2)n1,-7%,3.2µM*,-11%,?,10%,-1%
COC(=O)N1CCC2(CC1)CCN(c1ccncc1)CC2,·,-30%,·,-3%,·,·
COc1ccc(C2C3C=CCC(C)C3C(=O)N2Cc2ccccc2)cc1Cl (stereo not given),·,6%,·,1%,·,·
CC(C)(C)S(=O)(=O)c1cnc2c(-c3ccsc3)cnn2c1N,2%,4.5µM*,1%,-3%,7%,-5%
CCOC(=O)c1ccc(NC(=S)NCCc2ccccc2F)cc1,-37%,3.5µM*,-3%,?,?,-2%
COc1ccc(OC)c(-c2c3c([nH]c(=S)c2C#N)CCCC3)c1,5%,16µM*,-3%,?,9%,4%
O=C(Nc1ccc(C(=O)N2CCN(c3ccc(Cl)cc3)CC2)cc1)C1=CSCCO1,-17%,29%,0%,-2%,1%,-5%
O=C(N/N=C/c1ccc[nH]1)c1ccc(O)cc1,-11%,8.9µM*,-2%,?,?,-4%
CCCCNC(=S)NNC(=O)c1nn(C)c(C)c1Cl,0%,?,-1%,-9%,13%,0%
COc1ccc(C2/C=C\CN(C(=O)C3CCCCC3)C(C)C(=O)N2Cc2ccc(F)cc2)cc1 (stereo not given),·,?,·,-17%,·,·
Cc1ccc(/C=C2\SC(=S)N(CCCC(=O)Nc3ccccc3C(=O)O)C2=O)cc1,8%,-27%,0%,?,?,4%
Cc1ccc2[nH]c(=S)cc(C)c2c1,22%,16µM*,-1%,?,-10%,-11%
COc1ccc(N(C(=O)c2ccncc2)S(=O)(=O)c2cccc([N+](=O)[O-])c2)cc1,18%,29%,-2%,-9%,-1%,-3%
COC(=O)N/N=C/c1cn(CCCOc2ccccc2)c2ccccc12,17%,17%,-4%,-19%,-6%,10%
CC(CN1CCOCC1)OC(=O)c1ccc(Br)cc1 (stereo not given),-45%,2µM*,-2%,?,?,-2%
Cc1ccnc(NC(=S)NC(=O)c2cccs2)c1,-11%,2.2µM*,-8%,4µM*,?,-3%
COc1cc(NC(=S)Nc2cccc(Cl)c2Cl)c(OC)cc1Cl,-14%,?,7%,?,-5%,-11%
